# Compound activity from PubChem BioAssay.
# S1P2 blocker – S1P2 (human) receptor antagonism | AID 736 | 97,000 compounds, 0.21% hits | inhibition, % at 5 µM | cell-based S1P2 antagonist assay, inhibition at 5 uM; in the data active means inhibition above about 45%;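 further: CRE beta-lactamase reporter cells expressing human S1P2 stimulated with S1P; 0% = agonist at EC80 alone and 100% = agonist plus reference antagonist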
# Target sequence (O95136 whole entry, looked up): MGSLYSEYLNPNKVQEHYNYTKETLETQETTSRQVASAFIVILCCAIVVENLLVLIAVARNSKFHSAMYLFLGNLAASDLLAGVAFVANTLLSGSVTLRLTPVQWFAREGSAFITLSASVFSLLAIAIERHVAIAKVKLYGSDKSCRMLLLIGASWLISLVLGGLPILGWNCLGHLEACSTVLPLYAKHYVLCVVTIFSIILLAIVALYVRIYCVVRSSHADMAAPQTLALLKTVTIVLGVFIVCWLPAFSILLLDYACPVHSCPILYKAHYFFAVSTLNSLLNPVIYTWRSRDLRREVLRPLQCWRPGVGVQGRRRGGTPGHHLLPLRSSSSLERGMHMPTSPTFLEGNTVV
# S1P2 ag – S1P2 (human) receptor agonism | O95136 | S1P2-expressing cell line, agonist reporter read-out | activation, % at 4.5 µM | 97,000 compounds, 0.46% hits | AID 729; in the data active means activation above about 16%;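 further: 0% = vehicle low control and 100% = maximal reference agonist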
# GALR2 ag – GALR2 (human) receptor agonism. activation, % (test concentration not listed). 140,000 compounds, 0.48% hits. AID 803. O43603. GALR2-expressing cells, agonist activation read-out; in the data active means activation above about 5%, passing the limit was not always enough;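 further: 0% = vehicle buffer wells and 100% = reference agonist at full effect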
# GALR2 blocker – GALR2 (human) receptor antagonism; inhibition, % at 4 µM; O43603; AID 828; 140,000 compounds, 0.39% hits; GALR2-expressing cells, antagonist mode; in the data active means inhibition above about 27%;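 further: cells stimulated with galanin 1-16 at roughly its EC80; 0% = agonist challenge control and 100% = basal control without agonist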
# * marks the source's active call; other numbers are inactive results; nt = not tested or not shown. Most compounds without a hit are left out; they make up all but 1.2% or so of the library.
SMILES,S1P2 blocker,S1P2 ag,GALR2 ag,GALR2 blocker
c1ccc(NCc2cccnc2)cc1,7.3,-5.7,-2.4,16.2
Cn1c2ccc(Cl)cc2c2nc3ccccc3nc21,-53.4,23.9*,-0.5,0.9
Cc1cc(C)c(NC(=O)COC(=O)/C=C/c2cccs2)c(C)c1,nt,nt,-0.5,-15.4
COc1cc2c(cc1OC)C(COc1ccc3c(C)cc(=O)oc3c1)N(C(=O)c1ccco1)CC2 (configuration not stated),-8.1,21.2*,-1.0,1.5
CCOC(=O)C1=C(C)Nc2sc(C(=O)c3ccc(OC)cc3)c(N)c2C1c1ccc(C(=O)OC)cc1 (configuration not stated),nt,nt,5.6*,-2.2
c1ccc(C(c2ccccc2)N2CCN(c3nc4ccccc4n4cnnc34)CC2)cc1,29.2,23.8*,-0.3,-0.7
Cc1ccccc1OCc1nnc(SCC(=O)Nc2ccc3nc(SCC(=O)Nc4ccccc4)sc3c2)n1C,nt,nt,-2.4,8.5
Cc1nc(SCc2nc3ccccc3[nH]2)c2oc3ccccc3c2n1,-35.3,23.2*,-0.9,0.9
NS(=O)(=O)c1ccc(N2N=C(c3ccc(Br)cc3)CC2c2ccc(F)cc2)cc1 (configuration not stated),-114.7,161.0*,155.9*,-38.1
Cc1cc(C(=O)O)ccc1-n1c(C)ccc1C,10.3,25.4*,-2.0,-0.1
CCN(CC)c1ccc2cc(C(=O)Nc3ccccn3)c(=O)oc2c1,nt,nt,19.2*,-5.4
Cc1cc(NCCOCCO)n2ncc(-c3ccc(Cl)cc3)c2n1,-41.7,17.6*,-1.0,-6.7
CCCCCCCCCn1c2c(c(=N)c3c1CCC3)CCC2,78.8*,-4.3,-0.6,21.6
CCCCC1NC(=S)N(C2CCCCC2)C1=O (configuration not stated),nt,nt,7.1*,0.9
CCN(CC)c1ccc(NC(=O)Nc2ccccc2C(F)(F)F)cc1,-5.7,61.5*,-2.7,10.5
CCn1cc(C(=O)Nc2ccc(OC)c(OC)c2)c2cc(OC)c(OC)cc2c1=O,-33.9,22.1*,-0.3,-8.2
COc1cc(-c2nc3n(n2)C(c2cccc(OC)c2OC)C2=C(CCCC2=O)N3)cc(OC)c1OC (configuration not stated),-37.7,27.1*,-0.2,-3.0
COc1ccc2cc(S(=O)(=O)NCCCN3CCOCC3)ccc2c1,-3.0,56.8*,-2.0,4.6
c1ccc(C2=Nc3ccccc3SC2c2nc3ccccc3[nH]2)cc1 (configuration not stated),26.3,-9.9,-4.6,13.1
CCOC(=O)c1cc2ccc(OC)c(OC)c2c(=O)s1,-17.3,109.2*,-1.5,-9.5
CCSc1nnc([C@H](Cc2ccccc2)NC(=O)OC(C)(C)C)o1,-2.9,-3.5,0.1,-3.1
CCOc1ccc(S(=O)(=O)N(CC(=O)N/N=C/c2ccc(-c3ccc([N+](=O)[O-])cc3)o2)c2ccccc2)cc1,61.1*,-16.8,-1.5,3.1
Cc1ccc2nc(-c3ccc(SCC(=O)Nc4nnc(C)s4)nc3)[nH]c2c1,nt,nt,5.3*,12.8
COc1ccc(NC(=O)c2c(Nc3ccccc3)sc(C(=O)c3ccc(F)cc3)c2N)cc1,44.4,-5.1,-2.8,-3.1
COc1ccc(C(=O)N=C2CCC(C#N)=C3c4cc(OC)c(OC)cc4CCN23)cc1,nt,nt,3.2,14.2
SMILES,S1P2 blocker,S1P2 ag,GALR2 ag,GALR2 blocker
COc1cc2c(C)nc(C)c(C#N)c2cc1OC,-37.0,20.6*,0.7,2.1
Cn1c(-c2ccc(C=O)s2)nc2c3ccccc3c3ccccc3c21,-22.1,-1.1,3.0,3.2
Brc1ccc(-c2ccc(/C=N/Nc3nncc(-c4ccccc4)n3)o2)cc1,-7.5,-2.2,-1.6,2.4
O=C(c1ccc(F)cc1)C(CN1CCOCC1)c1ccccc1 (configuration not stated),28.1,-12.8,-1.2,31.7*
Cc1cc(C)n(CCOc2ccc(Cl)cc2Cl)n1,1.8,-4.5,-0.3,-5.7
Cc1ccc(/C=C2\CCC3=C2OC(N)=C(C#N)C3c2ccc(C)cc2)cc1 (configuration not stated),24.1,16.8*,12.2*,-6.9
CCOC(=O)c1sc2c(c1C)C(c1cccs1)C1=C(CCCC1=O)N2 (configuration not stated),-45.8,31.1*,9.2*,-8.3
COc1cccc(NC(=O)c2ccc(-n3cccn3)nc2)c1,21.1,-3.0,-2.1,0.6
CCNc1nc(NCC)n2c(SCc3nc4ccccc4c(=O)[nH]3)nnc2n1,-49.0,43.2*,-1.0,3.5
Cc1cc(C)n2cc(CSc3nnc(-c4ccccc4)o3)nc2n1,-22.8,4.4,-1.8,-0.7
COc1ccc(NC(=O)c2cccc(F)c2)cc1Cl,4.8,-3.2,-1.4,6.9
Cc1cccc(NC(=S)c2nc3ccccc3s2)c1,2.9,-7.2,-3.1,0.9
CCn1c2ccccc2c2nc3cc(OC)c(OC)cc3nc21,-37.5,23.1*,1.3,-5.5
O=S(=O)(NC1CCc2ccccc21)c1ccc(S(=O)(=O)N2CCCC2)cc1 (configuration not stated),nt,nt,-0.7,24.4
CCOc1cccc(OCCCCn2ccnc2)c1,9.2,82.8*,-1.2,2.0
Cc1ccc(/C=C2/NC(=O)N(Cc3ccc(Br)cc3)C2=O)o1,nt,nt,6.1*,21.8
Cc1cc(/C=C(\C#N)c2nc3ccccc3[nH]2)c(C)n1C,nt,nt,0.6,11.9
CC1CC(C)CN(CC(C)(C)NS(=O)(=O)c2ccc(Cl)cc2)C1 (configuration not stated),-8.6,-2.5,-1.8,11.7
Cc1ccccc1Nc1nc(N)nc(COC(=O)c2cccc(S(=O)(=O)N(C)C)c2)n1,nt,nt,-0.1,-11.6
COc1ccc(-c2cc(C(=O)Nc3c(Cl)cc(Cl)cc3Cl)c3ccccc3n2)cc1OC,nt,nt,4.9*,-0.1
c1coc(C2Nc3cccc4cccc(c34)N2)c1,-4.5,13.6,-0.1,-5.4
O=C(N/N=C\c1cc(Cl)ccc1O)c1ccc(S(=O)(=O)N2CCCCC2)cc1,nt,nt,6.9*,15.4
Cc1ccc(-n2c(SCC(=O)Nc3cc(C)on3)nc3c([nH]c4ccccc43)c2=O)cc1,-9.3,17.7*,2.3,3.2
CC(Sc1nnc(NC2CCCCC2)s1)C(=O)Nc1ccc2c(c1)C(=O)c1ccccc1C2=O (configuration not stated),nt,nt,-1.1,13.5
Cc1cc(/C=C(/C#N)c2nc3ccccc3[nH]2)c(C)n1-c1cccc([N+](=O)[O-])c1,-13.4,30.2*,0.2,-2.9
SMILES,S1P2 blocker,S1P2 ag,GALR2 ag,GALR2 blocker
O=S(=O)(NCC1CCCO1)c1cc(Cl)ccc1Cl (configuration not stated),-11.1,-2.9,-1.0,-2.2
Cc1ccc2oc(-c3cccc(NC(=S)NC(=O)/C=C/c4ccco4)c3)nc2c1,-8.3,-3.9,-3.7,-3.4
CCCNC(=O)c1c(N)n(-c2cccc(OC)c2)c2nc3ccccc3nc12,-29.1,20.9*,17.7*,-5.1
Clc1ccc(C2=Nn3c(nnc3-c3n[nH]c4c3CCC4)SC2)cc1Cl,-15.4,-4.5,5.2*,-11.5
c1ccc(CN2CCN(C3=Nc4cccc5cccc3c45)CC2)cc1,4.1,-0.8,-2.7,-0.8
CCN(CC)c1ccc2cc(C(C)=O)c(=O)oc2c1,16.8,0.7,2.7,4.7
Cc1cccc(-c2nnn3c2nc(NCCc2ccc(S(N)(=O)=O)cc2)c2ccccc23)c1,nt,nt,3.8,17.6
Cc1ccc(S(=O)(=O)N2CC3(C)CN(S(=O)(=O)c4ccc(C)cc4)CC(C)(C2)C3=O)cc1,25.6,-5.8,-2.5,0.3
NS(=O)(=O)c1ccc(N2N=C(c3ccccc3)CC2c2cccc(F)c2)cc1 (configuration not stated),nt,nt,5.9*,-10.8
COc1ccc2cc3c(N)nn(C(=O)c4cccc([N+](=O)[O-])c4)c3nc2c1,nt,nt,8.0*,-1.8
